The text below walks through data of PubChem BioAssay (EPA / NIEHS).

A short description of assay [1]: BSK_3C_uPAR: BioMAP Diversity Plus: 3C Assay for Urokinase-type plasminogen activator receptor (uPAR) Biomarker Activity (AID 2282998). The following applies: BioMAP 3C HUVEC, uPAR biomarker ELISA; actives raise or lower the signal. Summed up:
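Endothelial primary cells of human umbilical vein origin received test chemical; 24 h later uPAR was assayed by ELISA. Fitting was bidirectional, DMSO as negative control.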
On the technique in general: ELISA stands for enzyme-linked immunosorbent assay.

Assay [2] is described as follows: BSK_3C_VCAM1: BioMAP Diversity Plus: 3C Assay for Vascular cell adhesion molecule 1 (VCAM1) Biomarker Activity (AID 2282999). To be noted: BioMAP 3C HUVEC, VCAM1 ELISA, cytokine-stimulated; actives raise or lower the signal. Put shortly:
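Endothelial cells from human umbilical vein are treated with test chemical. At 24 h, VCAM-1 is measured by ELISA, and responses in either direction are fitted relative to DMSO.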

The nature of assay [3]: BSK_4H_Eotaxin3: BioMAP Diversity Plus: 4H Assay for Eotaxin 3 Biomarker Activity (AID 2283000). The following applies: primary human endothelial cells (HUVEC); actives raise or lower the signal. Put shortly:
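Readout is Eotaxin-3 (CCL26) level by ELISA in primary human umbilical vein endothelial cells harvested 24 h after chemical exposure; activity fitted in both directions against DMSO control.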

Read-out in assay [4]: Intercellular Adhesion Molecule 1 (ICAM1), ICAM1 (gene 3383)
The experiment in a line: BSK_3C_ICAM1: BioMAP Diversity Plus: 3C Assay for Intercellular Adhesion Molecule 1 (ICAM1) Biomarker Activity (AID 2283003). To be noted: primary human endothelial cells (HUVEC); actives raise or lower the signal. Summed up:
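ICAM-1 levels measured by ELISA after HUVEC cultures in the 3C system had been dosed for 24 h. Gain or loss of signal relative to DMSO was fitted in both directions.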

A short description of assay [5]: BSK_3C_Proliferation: Cell Proliferation Assessment in the BioMAP Diversity Plus: 3C Assay (AID 2283006).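 Further: potency may reflect either rise or fall in cell number versus DMSO.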 To be noted: primary human endothelial cells (HUVEC). Summed up: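 Read-out is total protein by SRB absorbance at 560 nm, taken as a proxy for relative cell number. Primary human umbilical vein endothelium cultured below confluence was dosed for 48 h, TCA-fixed and SRB-stained; curves were fitted bidirectionally versus DMSO.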

Read-out in assay [6]: Interleukin-1 alpha (IL1a), IL1A (gene 3552)
The experiment in a line: BSK_BE3C_IL1a: BioMAP Diversity Plus: BE3C Assay for Interleukin-1 alpha (IL1a) Biomarker Activity (AID 2283016). The following applies: primary human bronchial epithelial cells; actives raise or lower the signal. Summed up:
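BE3C primary human bronchial epithelium; cpd 24 h; IL-1a by ELISA; bidirectional fit vs DMSO; parallel SRB (0.1% SRB, 10% TCA fix, 560 nm) for cytotoxicity.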

Read-out in assay [7]: Monocyte Chemoattractant Protein-1 (MCP1), CCL2 (gene 6347)
Briefly: BSK_3C_MCP1: BioMAP Diversity Plus: 3C Assay for Monocyte Chemoattractant Protein-1 (MCP1) Biomarker Activity (AID 2283017). The following applies: primary human endothelial cells (HUVEC); actives raise or lower the signal. Put shortly: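 HUVEC, 3C system; 24 h chemical exposure; MCP-1 by ELISA; bidirectional curve fit vs DMSO baseline.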

Read-out in assay [8]: Monocyte Chemoattractant Protein-1 (MCP1), CCL2 (gene 6347)
Briefly: BSK_4H_MCP1: BioMAP Diversity Plus: 4H Assay for Monocyte Chemoattractant Protein-1 (MCP1) Biomarker Activity (AID 2283018). To be noted: primary human endothelial cells (HUVEC); actives raise or lower the signal. Put shortly: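 ELISA read-out of MCP-1 from human vascular endothelial primary cells taken at 24 hours after compound exposure. Activity was fitted in both directions relative to DMSO, which served as negative control.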

Read-out in assay [9]: Human Leukocyte Antigen - DR isotype (HLADR), HLA-DRA (gene 3122)
Briefly: BSK_3C_HLADR: BioMAP Diversity Plus: 3C Assay for Human Leukocyte Antigen - DR isotype (HLADR) Biomarker Activity (AID 2283019). The following applies: primary human endothelial cells (HUVEC); actives raise or lower the signal. Put shortly: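 HUVEC, 3C stimulation, 24 h post-dose; HLA-DR by ELISA; bidirectional curve fit vs DMSO baseline; gain or loss of signal scored.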

Read-out in assay [10]: Interleukin-8 (IL8), CXCL8 (gene 3576)
Briefly: BSK_3C_IL8: BioMAP Diversity Plus: 3C Assay for Interleukin-8 (IL8) Biomarker Activity (AID 2283020). The following applies: primary human endothelial cells (HUVEC); actives raise or lower the signal. Put shortly: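 ELISA read-out of IL-8 from human umbilical vein endothelium, measured 24 h after chemical dosing. Activity is expressed relative to DMSO negative control, with both increases and decreases fitted.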

Read-out in assay [11]: Monokine induced gamma interferon (MIG), CXCL9 (gene 4283)
The experiment in a line: BSK_3C_MIG: BioMAP Diversity Plus: 3C Assay for Monokine induced gamma interferon (MIG) Biomarker Activity (AID 2283021). To be noted: primary human endothelial cells (HUVEC); actives raise or lower the signal. Put shortly: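 Read-out is ELISA detection of MIG on human umbilical vein endothelial cells, taken 24 h after dosing. Gain or loss of signal was scored relative to DMSO controls using bidirectional curve fitting.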

Assay [12] can be described thus: BSK_3C_SRB: Viability Assessment in the BioMAP Diversity Plus: 3C Assay (AID 2283023).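 Further: fitted both ways against DMSO so a hit may be signal rise or drop.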 The following applies: primary human endothelial cells (HUVEC). Summed up: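 HUVEC, 24 h post-dose; 10% TCA fix, 0.1% SRB stain, A560 nm. Bidirectional curve fit vs DMSO negative control.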
Read-out in assay [13]: Pselectin, SELP (gene 6403)
Briefly: BSK_4H_Pselectin: BioMAP Diversity Plus: 4H Assay for Pselectin Biomarker Activity (AID 2283026). To be noted: primary human endothelial cells (HUVEC); actives raise or lower the signal. Put shortly: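 ELISA read-out of P-selectin on human umbilical vein endothelium after 24 h of dosing. Values derive from bidirectional fitting relative to DMSO. Parallel SRB protein staining flagged overt cytotoxicity.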

Assay [14] in a line: BSK_4H_SRB: Viability Assessment in the BioMAP Diversity Plus: 4H Assay (AID 2283027).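 Further: cells exposed to compound for 24 h before staining.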 The following applies: primary human endothelial cells (HUVEC). Summed up:
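Absorbance at 560 nm of SRB-stained total protein served as the viability read-out in confluent primary human umbilical vein endothelium 24 h after chemical treatment. Curves were fitted bidirectionally against DMSO as negative control.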

Assay [15] can be described thus: BSK_BE3C_SRB: Viability Assessment in the BioMAP Diversity Plus: BE3C Assay (AID 2283028). To be noted: primary human bronchial epithelial cells. Put shortly:
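Primary human bronchial epithelium; chemical dosing, 24 h; 10% TCA fix, 0.1% SRB stain, A560; bidirectional fit vs DMSO baseline.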

Read-out in assay [16]: Thrombomodulin, THBD (gene 7056)
The experiment in a line: BSK_3C_Thrombomodulin: BioMAP Diversity Plus: 3C Assay for Thrombomodulin Biomarker Activity (AID 2283029). The following applies: primary human endothelial cells (HUVEC); actives raise or lower the signal. Put shortly: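 Read-out is ELISA of thrombomodulin on human umbilical vein endothelium 24 h after chemical dosing. Gain or loss of signal is scored relative to DMSO. Overt cytotoxicity is checked in parallel cultures by sulforhodamine B staining.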

Read-out in assay [17]: Urokinase-type plasminogen activator receptor (uPAR), PLAUR (gene 5329)
Briefly: BSK_4H_uPAR: BioMAP Diversity Plus: 4H Assay for Urokinase-type plasminogen activator receptor (uPAR) Biomarker Activity (AID 2283030). The following applies: primary human endothelial cells (HUVEC); actives raise or lower the signal. Put shortly: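 HUVEC, 24 h post-dose; uPAR by ELISA; bidirectional fit vs DMSO baseline.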

Read-out in assay [18]: Vascular endothelial growth factor receptor 2 (Homo sapiens) (UniProt P35968)
The experiment in a line: BSK_4H_VEGFRII: BioMAP Diversity Plus: 4H Assay for Vascular endothelial growth factor receptor 2 (VEGFR2) Biomarker Activity (AID 2283031).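 On AC50: cell-surface VEGFR2 protein level quantified by ELISA.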 To be noted: primary human endothelial cells (HUVEC); actives raise or lower the signal. Put shortly:
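HUVEC (human primary), 4H system; 24 h post-dose; VEGFRII by ELISA; bidirectional curve fit vs DMSO baseline; gain or loss of signal scored.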

Read-out in assay [19]: Human Leukocyte Antigen - DR isotype (HLADR), HLA-DRA (gene 3122)
Briefly: BSK_BE3C_HLADR: BioMAP Diversity Plus: BE3C Assay for Human Leukocyte Antigen - DR isotype (HLADR) Biomarker Activity (AID 2283032). The following applies: primary human bronchial epithelial cells; actives raise or lower the signal. Put shortly:
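ELISA read-out of HLA-DR on human lung bronchial epithelial primary cells, measured 24 h post-dosing. Both increases and decreases were scored relative to DMSO vehicle.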

Each structure is given as a SMILES string. Several values for one entry are separate records, joined by “and”; a condition that tells them apart may be missing. Equal entries are not always repeated. The source holds several records for some structures; these can differ, active in one and inactive in another. Activity calls are given as the source filed them. How the source made its calls: active means hit-call score of the fitted dose curve at least 0.9, where 1 is the maximum; inactive means score below 0.9.

As for `[Cd+2].[Cl-].[Cl-]`, the outcome in assay [1], in assay [2], in assay [4], in [6], in [7] and in assay [8] was inactive. Besides, the result in [10], in [11], in assay [12], in assay [13], in assay [14] and in assay [15] was inactive. Also, the result in assay [16], in assay [17] and in assay [18] was inactive. Moreover, the AC50 (as a rule, the midpoint of the concentration-response curve, whichever way the signal moves) in assay [3] was 35.7 µM (active) and 32.2 µM (active); in assay [5], 30.1 µM (active) and 30 µM (active); in [9] it was 17 µM (active) and 10.9 µM (active); in assay [10], 20 µM (active); in assay [13], 4.97 µM (active); in assay [18], 6.83 µM (active). For the same molecule, in [19], the AC50 is 20 µM (active).
